Measured values as given in PubChem BioAssay.
A number with no mark means an inactive call. No rule for the calls is given here.

Each compound was assayed against Pantothenate synthetase (Mycobacterium tuberculosis (strain ATCC 25618 / H37Rv)) (UniProt P9WIL5) (assay: Recombinant Mtb pantothenate synthetase (PanC) inhibitors, coupled enzyme, confirmatory (AID 375;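 also: 0% = full reaction with vehicle and 100% = no enzyme background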)). Conditions: coupled enzyme assay; at 10 µM, stronger effect = higher value.
Chain of Pantothenate synthetase (Mycobacterium tuberculosis (strain ATCC 25618 / H37Rv)) (P9WIL5 whole entry, looked up): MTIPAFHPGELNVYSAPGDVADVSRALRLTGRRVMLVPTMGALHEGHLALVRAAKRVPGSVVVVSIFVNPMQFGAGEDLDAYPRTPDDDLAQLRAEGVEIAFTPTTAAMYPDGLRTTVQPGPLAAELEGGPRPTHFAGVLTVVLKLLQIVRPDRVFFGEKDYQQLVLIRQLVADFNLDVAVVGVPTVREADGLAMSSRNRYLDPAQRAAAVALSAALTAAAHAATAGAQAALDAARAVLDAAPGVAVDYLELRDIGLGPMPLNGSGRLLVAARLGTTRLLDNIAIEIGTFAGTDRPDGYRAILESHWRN

Row | Compound | inhibition
1 | CC(=O)N1CCc2cc(S(=O)(=O)CCC(=O)N3CCN(C(=O)c4ccco4)CC3)ccc21 | 6%
2 | CCOc1ccc(NC2c3ccccc3C(=O)N2Cc2ccco2)cc1 (stereo not drawn) | 1%
3 | O=C(Nc1cccnc1)Nc1ccc(F)c(Cl)c1 | 0%
4 | COc1cccc(N2CCN(Cc3nc(N)nc(Nc4ccccc4OC)n3)CC2)c1 | 0%
5 | C=CCOc1nc2c(c(=O)n(C)c(=O)n2C)n1C | 0%
6 | O=C(C1CCN(S(=O)(=O)N2CCC3(CC2)OCCO3)CC1)N1CCOCC1 | 0%
7 | C(=N\n1cnnc1)/c1cccnc1 | 0%
8 | CCOC(=O)c1[nH]c2ccc(C)cc2c1N=C(C)N(C)C | 11%
9 | CCN1CCN(c2nc(C)nc3c2sc(=S)n3C)CC1 | 0%
10 | CC1(C)Cc2c(sc3ncnc(N)c23)CO1 | 14%
11 | CN(C(=O)C(Cl)Cl)c1ccc(OC(=O)c2ccco2)cc1 | 7%
12 | Cn1c(=O)c2c(nc(CN3CCOCC3)n2CC(O)CO)n(C)c1=O (stereo not drawn) | 8%
13 | Cc1cc(NC(=O)C2=C(O)c3ccccc3S(=O)(=O)N2C)no1 | 0%
14 | COc1ccc(C(=O)CSc2nnc(C3CCCCC3)n2N)c(OC)c1 | 0%
15 | Cc1ccnc2c(N3C(=O)C4C5C=CC(C5)C4(C)C3=O)cccc12 (stereo not drawn) | 0%
16 | COc1ccc(N2C(=O)C(Cl)=C(N3CCCC3)C2=O)cc1 | 0%
17 | Cc1cc(NC(=O)COc2cccc(C)c2C)no1 | 0%
18 | C=CCSc1nc2c(c(=O)[nH]c(=O)n2C)n1CC | 2%
